Nine compounds from ChEMBL document CHEMBL3988442, “University of Dundee, Small-Polar-MMV Screening Library” (2021) can be followed below.

Holding throughout (design): scale not given: direction of the effect not stated beside the values
Test [1] deals with Protein translocase subunit SecA (Escherichia coli (strain K12)) (UniProt P10408). The test can be described thus: Assay to Identify E. coli SecA ATPase Inhibitors. In kind it is functional. As to conditions: 30 µM.
Test [2] addresses T1, Ubiquitin-activating enzyme e1, putative (Leishmania donovani (strain BPK282A1)) (UniProt E9BSI1).
T1 sequence (whole entry): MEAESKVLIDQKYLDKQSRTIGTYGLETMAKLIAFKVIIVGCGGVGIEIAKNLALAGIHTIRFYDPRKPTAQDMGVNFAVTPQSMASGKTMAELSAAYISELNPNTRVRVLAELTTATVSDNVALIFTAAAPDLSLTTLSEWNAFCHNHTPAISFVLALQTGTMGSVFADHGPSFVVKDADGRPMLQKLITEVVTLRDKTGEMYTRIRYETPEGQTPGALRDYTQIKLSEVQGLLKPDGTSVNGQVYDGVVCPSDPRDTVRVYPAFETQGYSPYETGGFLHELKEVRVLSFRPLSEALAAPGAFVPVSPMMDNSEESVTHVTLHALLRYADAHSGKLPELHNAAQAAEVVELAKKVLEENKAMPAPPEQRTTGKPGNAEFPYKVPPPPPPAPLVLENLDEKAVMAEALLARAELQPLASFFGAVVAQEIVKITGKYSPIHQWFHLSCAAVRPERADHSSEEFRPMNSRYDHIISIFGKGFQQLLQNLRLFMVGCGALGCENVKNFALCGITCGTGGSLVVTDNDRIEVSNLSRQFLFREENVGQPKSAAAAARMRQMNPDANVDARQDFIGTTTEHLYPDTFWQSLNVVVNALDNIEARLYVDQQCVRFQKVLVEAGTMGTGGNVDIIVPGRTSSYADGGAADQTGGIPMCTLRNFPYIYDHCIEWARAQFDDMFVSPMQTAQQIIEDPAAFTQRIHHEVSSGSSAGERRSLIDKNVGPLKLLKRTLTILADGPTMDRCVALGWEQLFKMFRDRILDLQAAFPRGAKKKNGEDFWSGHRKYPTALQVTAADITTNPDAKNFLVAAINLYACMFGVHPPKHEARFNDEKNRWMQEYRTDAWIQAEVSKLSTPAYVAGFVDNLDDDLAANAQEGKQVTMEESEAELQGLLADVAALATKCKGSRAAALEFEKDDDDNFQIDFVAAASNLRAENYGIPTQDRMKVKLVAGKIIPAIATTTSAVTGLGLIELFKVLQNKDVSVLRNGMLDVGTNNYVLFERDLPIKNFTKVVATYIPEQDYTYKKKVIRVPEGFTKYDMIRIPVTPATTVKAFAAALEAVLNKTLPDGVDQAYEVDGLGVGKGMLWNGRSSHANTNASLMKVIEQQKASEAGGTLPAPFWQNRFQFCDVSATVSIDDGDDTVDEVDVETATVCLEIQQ
In words: Leishmania donovani Ubiquitin Activating Enzyme (LdE1). In kind it is functional. As to conditions: 30 µM.

Test [3] has as its target AMP-activated protein kinase, AMPK (Homo sapiens) (UniProt P54646+O43741+P54619+Q9UGJ0+Q9Y478+Q13131+Q9UGI9). In words: AMP-dependent Kinase enzyme assay. An in vitro enzyme assay that detects ADP turnover that is directly proportional to AMPK activity. This uses naive AMPK that is activated during the assay with MK-8722. Format: functional. As to conditions: 30 µM.
Test [4] has as its target Sialic acid-binding Ig-like lectin 9 (Homo sapiens) (UniProt Q9Y336). The test can be described thus: Hs-Siglec9 ALPHAscreen SOP 20170721. Particulars: 10 µM.
Test [5] relates to Trypanosoma cruzi. In words: Trypanosoma cruzi phosphomannomutase and mannose-1-phosphate guanylyltransferase assay. In kind it is functional. As to conditions: 10 µM.
In test [6] the target is T2, Arginase-2, mitochondrial (Homo sapiens) (UniProt P78540).
T2 sequence (whole entry): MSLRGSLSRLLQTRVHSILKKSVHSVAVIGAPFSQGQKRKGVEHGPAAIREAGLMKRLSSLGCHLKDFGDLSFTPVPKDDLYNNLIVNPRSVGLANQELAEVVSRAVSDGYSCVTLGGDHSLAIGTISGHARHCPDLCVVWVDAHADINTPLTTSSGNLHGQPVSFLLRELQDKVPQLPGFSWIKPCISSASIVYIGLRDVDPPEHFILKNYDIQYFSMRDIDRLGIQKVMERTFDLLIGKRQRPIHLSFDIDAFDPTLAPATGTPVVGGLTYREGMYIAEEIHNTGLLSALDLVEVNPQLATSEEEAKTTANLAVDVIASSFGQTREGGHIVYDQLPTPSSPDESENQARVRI
In words: in vitro enzyme assay to detect the production of urea directly proportional to the activity of Arginase II. Also: in the data most compounds retested in dose-response had high values. In kind it is functional. As to conditions: 33.3 µM.

The target in test [7] is T3, Proteasome subunit beta (Trypanosoma cruzi) (UniProt O96673).
T3 sequence (whole entry): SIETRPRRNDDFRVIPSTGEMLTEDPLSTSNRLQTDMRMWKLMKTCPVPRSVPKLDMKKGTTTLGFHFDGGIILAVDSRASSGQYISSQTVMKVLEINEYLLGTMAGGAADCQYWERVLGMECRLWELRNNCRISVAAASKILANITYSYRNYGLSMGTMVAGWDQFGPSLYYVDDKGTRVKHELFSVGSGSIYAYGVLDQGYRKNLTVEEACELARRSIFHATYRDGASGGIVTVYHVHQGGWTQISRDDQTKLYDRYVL
In words: Trypanosoma cruzi proteasome chymotrypsin-like activity (TcProtChymo) assay. Also: in the data most compounds retested in dose-response had high values. Particulars: 9.37 µM. Format: functional.

Test [8] is filed under the species Homo sapiens. In words: To identify inhibition of the IFN signalling (Jak-Stat) pathway via expression of an eGFP reporter gene under the control of an IFN-stimulated response element (ISRE) containing MxA promoter. Particulars: 30 µM. Format: functional.
Test [9] deals with T4, Tyrosyl-tRNA synthetase, putative (Trypanosoma cruzi (strain CL Brener)) (UniProt Q4DSP6).
T4 sequence (whole entry): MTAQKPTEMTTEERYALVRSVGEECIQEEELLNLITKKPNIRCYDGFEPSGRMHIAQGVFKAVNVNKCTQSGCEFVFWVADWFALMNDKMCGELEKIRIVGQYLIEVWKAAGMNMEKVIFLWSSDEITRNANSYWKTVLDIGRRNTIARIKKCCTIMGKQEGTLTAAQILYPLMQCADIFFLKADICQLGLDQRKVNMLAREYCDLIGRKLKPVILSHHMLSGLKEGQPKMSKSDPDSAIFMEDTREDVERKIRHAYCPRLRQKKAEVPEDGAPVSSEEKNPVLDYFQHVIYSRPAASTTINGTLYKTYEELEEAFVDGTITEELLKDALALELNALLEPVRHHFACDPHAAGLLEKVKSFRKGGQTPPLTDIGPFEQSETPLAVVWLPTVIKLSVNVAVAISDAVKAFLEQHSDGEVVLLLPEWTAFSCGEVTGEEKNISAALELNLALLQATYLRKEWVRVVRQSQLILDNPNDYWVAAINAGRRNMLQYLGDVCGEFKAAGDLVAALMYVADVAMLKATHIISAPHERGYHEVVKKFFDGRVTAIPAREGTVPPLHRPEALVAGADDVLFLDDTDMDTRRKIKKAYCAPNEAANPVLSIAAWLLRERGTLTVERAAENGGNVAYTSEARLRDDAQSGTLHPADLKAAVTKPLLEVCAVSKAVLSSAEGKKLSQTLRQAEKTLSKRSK
The test can be described thus: Trypanosoma cruzi tyrosyl tRNA synthetase (TcYRS) _High Tyrosine SOP. Also: in the data most compounds retested in dose-response had high values. In kind it is functional. Particulars: 30 µM.

For test [10], the target named is T4, Tyrosyl-tRNA synthetase, putative (Trypanosoma cruzi (strain CL Brener)). In words: Trypanosoma cruzi tyrosyl tRNA synthetase (TcYRS) SOP. Format: functional. As to conditions: 30 µM.
Test [11] addresses Chromo domain-containing protein 1 (Saccharomyces cerevisiae (strain ATCC 204508 / S288c) (Baker's yeast)) (UniProt P32657). In words: ScCHD-1 Enzyme Inhibition Assay. Also: in the data most compounds retested in dose-response had high values. Format: functional. Particulars: 30 µM.

Molecules are shown by their SMILES. For part of these data: Results with a measured potency or affinity are listed apart.

Sequence of Protein translocase subunit SecA (Escherichia coli (strain K12)) (P10408 whole entry): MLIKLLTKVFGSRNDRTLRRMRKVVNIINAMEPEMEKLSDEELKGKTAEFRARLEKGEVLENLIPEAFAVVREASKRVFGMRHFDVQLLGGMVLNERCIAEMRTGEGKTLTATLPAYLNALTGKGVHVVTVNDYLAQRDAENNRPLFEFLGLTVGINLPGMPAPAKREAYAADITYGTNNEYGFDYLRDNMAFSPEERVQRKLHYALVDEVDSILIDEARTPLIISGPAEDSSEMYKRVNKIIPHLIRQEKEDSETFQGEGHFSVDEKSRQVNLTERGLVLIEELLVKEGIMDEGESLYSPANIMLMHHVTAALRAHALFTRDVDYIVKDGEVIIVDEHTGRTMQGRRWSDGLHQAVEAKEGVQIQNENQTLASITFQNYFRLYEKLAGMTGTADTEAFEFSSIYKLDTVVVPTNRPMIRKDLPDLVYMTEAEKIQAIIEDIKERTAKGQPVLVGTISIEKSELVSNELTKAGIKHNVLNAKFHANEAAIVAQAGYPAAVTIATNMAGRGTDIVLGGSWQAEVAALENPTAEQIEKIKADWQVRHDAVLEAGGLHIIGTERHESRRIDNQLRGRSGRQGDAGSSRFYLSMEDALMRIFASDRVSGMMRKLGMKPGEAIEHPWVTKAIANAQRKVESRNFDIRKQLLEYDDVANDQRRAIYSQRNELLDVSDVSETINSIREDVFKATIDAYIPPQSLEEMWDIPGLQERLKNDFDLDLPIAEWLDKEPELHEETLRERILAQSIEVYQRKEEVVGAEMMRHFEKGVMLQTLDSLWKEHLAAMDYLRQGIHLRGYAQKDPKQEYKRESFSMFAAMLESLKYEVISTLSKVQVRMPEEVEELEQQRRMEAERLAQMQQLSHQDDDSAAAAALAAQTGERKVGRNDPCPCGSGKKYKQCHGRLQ
Sequence of Sialic acid-binding Ig-like lectin 9 (Homo sapiens) (Q9Y336 whole entry): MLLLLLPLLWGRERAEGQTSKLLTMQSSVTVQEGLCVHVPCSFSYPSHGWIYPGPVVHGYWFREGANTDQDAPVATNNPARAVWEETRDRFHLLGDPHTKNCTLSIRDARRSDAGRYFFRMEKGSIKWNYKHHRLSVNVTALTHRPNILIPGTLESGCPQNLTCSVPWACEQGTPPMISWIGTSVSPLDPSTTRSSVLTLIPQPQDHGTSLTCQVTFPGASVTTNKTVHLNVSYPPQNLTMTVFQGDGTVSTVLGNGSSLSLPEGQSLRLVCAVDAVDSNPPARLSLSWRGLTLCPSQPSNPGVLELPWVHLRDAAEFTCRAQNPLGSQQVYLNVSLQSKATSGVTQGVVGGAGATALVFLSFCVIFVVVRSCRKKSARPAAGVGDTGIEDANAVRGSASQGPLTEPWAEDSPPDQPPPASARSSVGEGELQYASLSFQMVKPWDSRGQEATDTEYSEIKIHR
Sequence of Chromo domain-containing protein 1 (Saccharomyces cerevisiae (strain ATCC 204508 / S288c) (Baker's yeast)) (P32657 whole entry, the tested form may be a part): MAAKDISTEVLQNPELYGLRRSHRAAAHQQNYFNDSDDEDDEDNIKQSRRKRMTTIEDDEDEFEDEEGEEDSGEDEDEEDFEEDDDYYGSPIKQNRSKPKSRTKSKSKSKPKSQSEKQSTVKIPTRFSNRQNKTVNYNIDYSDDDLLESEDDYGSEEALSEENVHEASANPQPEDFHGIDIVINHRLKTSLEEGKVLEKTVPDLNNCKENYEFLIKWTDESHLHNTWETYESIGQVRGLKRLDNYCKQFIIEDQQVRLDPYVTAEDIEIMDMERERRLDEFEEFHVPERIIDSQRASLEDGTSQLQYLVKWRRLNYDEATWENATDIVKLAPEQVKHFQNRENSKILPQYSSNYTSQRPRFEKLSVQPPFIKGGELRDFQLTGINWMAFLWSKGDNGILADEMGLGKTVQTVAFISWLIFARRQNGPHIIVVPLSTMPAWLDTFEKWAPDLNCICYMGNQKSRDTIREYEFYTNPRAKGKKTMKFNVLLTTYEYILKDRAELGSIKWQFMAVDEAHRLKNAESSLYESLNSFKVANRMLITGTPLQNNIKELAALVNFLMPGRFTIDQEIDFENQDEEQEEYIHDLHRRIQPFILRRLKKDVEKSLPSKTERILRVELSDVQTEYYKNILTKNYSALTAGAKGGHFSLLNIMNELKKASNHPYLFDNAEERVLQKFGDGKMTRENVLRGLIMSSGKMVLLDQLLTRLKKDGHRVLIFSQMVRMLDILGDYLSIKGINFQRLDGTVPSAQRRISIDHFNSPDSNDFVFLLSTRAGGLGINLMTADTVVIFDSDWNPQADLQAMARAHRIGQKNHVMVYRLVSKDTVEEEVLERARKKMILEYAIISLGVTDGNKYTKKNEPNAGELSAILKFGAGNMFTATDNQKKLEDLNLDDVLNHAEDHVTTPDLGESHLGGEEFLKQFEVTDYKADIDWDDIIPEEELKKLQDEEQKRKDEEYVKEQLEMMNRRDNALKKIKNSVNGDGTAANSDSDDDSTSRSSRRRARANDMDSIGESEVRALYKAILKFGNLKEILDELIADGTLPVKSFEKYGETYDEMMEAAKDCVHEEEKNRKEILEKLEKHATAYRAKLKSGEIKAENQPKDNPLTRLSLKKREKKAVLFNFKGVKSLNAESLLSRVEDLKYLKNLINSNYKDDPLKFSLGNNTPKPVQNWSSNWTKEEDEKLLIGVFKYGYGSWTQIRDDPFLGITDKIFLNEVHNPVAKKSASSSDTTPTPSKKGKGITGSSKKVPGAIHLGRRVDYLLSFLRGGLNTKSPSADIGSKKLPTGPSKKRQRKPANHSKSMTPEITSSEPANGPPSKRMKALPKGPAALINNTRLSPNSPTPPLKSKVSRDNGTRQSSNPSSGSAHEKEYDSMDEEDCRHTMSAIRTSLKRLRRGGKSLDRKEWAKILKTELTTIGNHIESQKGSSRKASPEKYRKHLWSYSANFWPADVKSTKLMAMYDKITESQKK

On to `COCCNc1ccc(CNC(=O)Nc2cn[nH]c2)cc1`, for which the Percent Effect in [1] is -0.0653%; in [2], 20.2%; in [3], -7.85%; in test [4], 0.901%; in test [5], -10.5%; in [6], 3.42%. Besides, the Percent Effect in test [7] was 1.06%; in [8], 20.9%; in test [9] it was 3.45%; in test [10], 11.4%; in [11] it was -5.01%.

Take `CN(C)S(=O)(=O)N1CCCC1CC(=O)c1cccs1` (centres undefined): the Percent Effect is 2.35% in [1]; 2.7% in [2]; -3.98% in test [3]; 2.64% in test [4]; 1.74% in test [5]; 11.9% in [6]. Besides, the Percent Effect in test [7] was -0.862%; in test [8], 16.6%; in test [9], -2.65%; in test [10], 4.88%; in [11], -1.64%.

Turning to `O=C(c1ccco1)N1CCCC(c2cc(C(F)F)n3ncnc3n2)C1` (centres undefined), the Percent Effect in test [1] was -1.42%; in test [2], 4.05%; in test [3] it was 9.33%; in test [4], 28.2%; in test [5], -8.5%; in test [6], 3.02%. In addition, the Percent Effect in test [7] amounted to 3.9%; in test [8] it was 7.52%; in [9] it was 0%; in [10], 3.9%; in test [11] it was 3.66%.

`CCc1ncncc1C(=O)N1CCN(Cc2c(C)noc2C)CC1`: the Percent Effect is -5.8% in [1]; 13.2% in test [2]; -4.4% in test [3]; 4.23% in test [4]; 2.89% in [5]; 0.36% in test [6]. The Percent Effect in test [7] was 3.98%; in test [8] it was -0.539%; in test [9], 7.39%; in test [10], 16.1%; in [11], -0.381%.

Take `CCOCCC(=O)Nc1cccc(Oc2ccccn2)c1`: the Percent Effect is -5.45% in test [1]; 0% in [2]; -0.587% in test [3]; 2.14% in test [4]; 0.487% in test [5]; 2.37% in test [6]. Moreover, the Percent Effect in [7] was 0.288%; in test [8], -0.792%; in [9], 0%; in test [10] it was -5.2%; in test [11] it was 6.72%.

Consider `CN1CCOC(CNCc2coc(-c3ccccc3)n2)C1` (centres undefined), for which the Percent Effect in test [1] was 0.225%; in test [2], 12.7%; in test [3], -7.36%; in [4] it was -10.7%; in test [5] it was -5.57%; in test [6], 7.22%. Moreover, the Percent Effect is 8.6% in [7]; 24.4% in test [8]; 6.4% in [9]; 13.9% in test [10]; -5.22% in test [11].

As for `CS(=O)(=O)N1CCCN(C(=O)c2ccc(Cn3ccccc3=O)o2)CC1`, the Percent Effect in [1] was 0.345%; in test [2], 10.8%; in [3] it was -1.54%; in test [4], -9.12%; in test [5] it was -8.45%; in test [6] it was 2.77%. The Percent Effect in test [7] is 5.03%; in test [8], 12.3%; in test [9] it was 6.93%; in test [10] it was 15.8%; in test [11], -7.1%.

`Cc1nccn1C1CCCN(C(=O)c2cc(O)nc3ccccc23)C1` (centres undefined): the Percent Effect in [1] is -2.57%; in [2], 12.7%; in test [3], -7.86%; in test [4] it was 5.85%; in [5], -1.98%; in [6] it was -4.18%. Besides, the Percent Effect in [7] was -4.34%; in [8], -4.23%; in test [9], 6.4%; in test [10] it was 13.9%; in test [11], -5.76%.

Consider `CC(Cn1cccn1)NC(=O)NCCc1ccc(Cl)s1` (centres undefined), for which the Percent Effect was -0.239% in test [1]; 22.8% in [2]; 0.135% in [3]; -8.1% in test [4]; -0.283% in test [5]; 1.52% in test [6]. Moreover, the Percent Effect in test [7] was 9.75%; in [8] it was 5.52%; in test [9] it was 3.45%; in test [10] it was 16.5%; in test [11], -2.95%.
